Test results: PubChem BioAssay AID1003 (National Center for Advancing Translational Sciences (NCATS), 2008)
Activity calls are given as the source filed them.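 How the source made its calls: active means compounds that block the bacterial enzyme AmpC beta-lactamase with detergent present and have a measured Ki; inactive means the rest.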

Molecular target: Beta-lactamase (Escherichia coli (strain K12)) (UniProt P00811)
Experiment: Confirmation Cuvette-Based Assay for Inhibitors of AmpC Beta-Lactamase (assay with detergent)
Settings: purified AmpC, nitrocefin hydrolysis absorbance, 0.01% Triton
Description: NIH Molecular Libraries Screening Centers Network [MLSCN] NIH Chemical Genomics Center [NCGC] MLSCN Grant: MH079825-01 Assay Provider: Shoichet, Brian K. This aggregation profiling approach exploits the sensitivity of aggregate formation to detergent. Inhibition of b-lactamase is measured in the presence and absence of 0.01% Triton X-100 (Feng 2007). This particular assay is a confirmation of previous qHTS (Inglese, 2006), Pubchem AID 584, assay with presence of 0.01% Triton X-100. For a related assay without detergent, see AID 585. Compounds that inhibit only in the absence of detergent are considered likely promiscuous aggregators. This confirmation assay is a cuvette-based screen of an oxadiazole carbamate series which is an expansion around docking hit Pubchem SID 4244870.
Reactions were performed in methylacrylate cuvettes in 1 mL of reaction volume. The beta-lactamase assay contained 1 nM AmpC beta-lactamase, 200 uM Nitrocefin and varying amounts of Triton X-100 (either 0.00002% or 0.1%). Compound and enzyme were incubated for 5 minutes before the reaction was initiated by addition of substrate. Nitrocefin hydrolysis was monitored as an increase in absorption at 482 nm on an Agilent 8453 UV-visible spectrophotometer at room temperature.

Beta-lactamase (Escherichia coli (strain K12)), sequence (P00811 whole entry, looked up): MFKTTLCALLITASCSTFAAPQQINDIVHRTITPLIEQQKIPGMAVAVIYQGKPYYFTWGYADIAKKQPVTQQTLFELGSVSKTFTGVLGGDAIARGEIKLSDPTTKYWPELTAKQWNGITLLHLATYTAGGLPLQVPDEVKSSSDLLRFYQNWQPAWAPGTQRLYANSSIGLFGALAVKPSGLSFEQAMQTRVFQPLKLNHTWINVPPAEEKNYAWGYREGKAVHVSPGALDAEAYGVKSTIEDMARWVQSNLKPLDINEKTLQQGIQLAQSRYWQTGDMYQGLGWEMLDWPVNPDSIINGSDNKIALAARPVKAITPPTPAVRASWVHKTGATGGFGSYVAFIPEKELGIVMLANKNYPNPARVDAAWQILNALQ

Ki, active:
O=C(O)c1ccc2c(c1)C(=O)N([C@H](Cc1c[nH]c3ccccc13)C(=O)O)C2=O 17 µM, CC(C)(C)c1ccc(C[C@H](C(=O)O)N2C(=O)c3ccc(C(=O)O)cc3C2=O)cc1 11 µM, Cc1ccc(C[C@H](C(=O)O)N2C(=O)c3ccc(C(=O)O)cc3C2=O)c(C)c1 17 µM, O=C(O)c1ccc2c(c1)C(=O)N([C@H](Cc1c3ccccc3cc3ccccc13)C(=O)O)C2=O 12 µM, O=C(O)c1ccc2c(c1)C(=O)N([C@H](Cc1ccc(-c3ccccc3)cc1)C(=O)O)C2=O 15 µM, O=C(O)c1ccc2c(c1)C(=O)N([C@H](Cc1ccc3ccccc3c1)C(=O)O)C2=O 14 µM, O=C(O)c1ccc2c(c1)C(=O)N([C@H](Cc1cccc3ccccc13)C(=O)O)C2=O 5 µM, Cn1cc(C[C@H](C(=O)O)N2C(=O)c3ccc(C(=O)O)cc3C2=O)c2ccccc21 17 µM
